In PubChem BioAssay AID588849 (Broad Institute, 2011):
Potency and affinity values are given separately. Values without a mark were called inactive. No rule for the calls is given here.

Each molecule was assayed against CAAX prenyl protease 2 (Homo sapiens) (UniProt Q9Y256) (assay: human Rce1 protease inhibitors, dose response, biochemical, yeast membranes, quenched-peptide fluorescence, cherry-pick (AID 588849)). Settings: yeast membrane fractions expressing human Rce1, quenched-peptide fluorescence, 4 h; series mostly up to 10 µM; activity change, negative = inhibition: at the top concentration.
Sequence of CAAX prenyl protease 2 (Homo sapiens) (Q9Y256 whole entry, looked up): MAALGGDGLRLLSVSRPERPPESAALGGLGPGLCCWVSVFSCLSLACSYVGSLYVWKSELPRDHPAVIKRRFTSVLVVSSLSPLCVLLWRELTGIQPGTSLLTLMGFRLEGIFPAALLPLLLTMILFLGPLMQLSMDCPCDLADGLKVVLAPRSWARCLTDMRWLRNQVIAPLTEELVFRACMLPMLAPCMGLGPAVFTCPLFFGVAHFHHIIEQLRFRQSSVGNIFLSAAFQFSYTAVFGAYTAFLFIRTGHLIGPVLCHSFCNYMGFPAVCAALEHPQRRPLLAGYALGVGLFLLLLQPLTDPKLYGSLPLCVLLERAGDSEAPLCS

| Structure (SMILES) | activity change, negative = inhibition |
| --- | --- |
| CCOc1ccc(N(CC(=O)NC2CC3CCC2C3)S(=O)(=O)c2ccccc2)cc1 (stereo not drawn) | -0.176% |
| COc1ccccc1N1CCN(c2ncc(C(=O)N3CCN(c4cccc(Cl)c4)CC3)c3ccccc23)CC1 | 16% |
| CCC1CCCCN1C(=O)NC(=O)c1ccccc1 (stereo not drawn) | -9.93% |
| CCCCCCCCCCOC(=O)Cn1c(COc2ccc(C)cc2)[n+](C)c2ccccc21 | -18.4% |
| CCOC(=O)[C@@H]1[C@H]2COc3ccc(Br)cc3[C@@H]2N2C(=O)N(c3cccc(Cl)c3)C(=O)[C@]12C | 2.86% |
| CC(C)CNC(=O)Nc1ccc(F)c(Cl)c1 | 0.189% |
| COc1ccc(OC)c(/C=N/NC(=O)Cn2ccnc2C)c1 | -12.8% |
| CC(Cc1cccs1)NC(=O)Nc1ccc([N+](=O)[O-])cc1 (stereo not drawn) | -3.92% |
| O=C1OCCN1C(=O)[C@H]1[C@H](c2ccc(F)cc2)C(c2ccc(F)cc2)=NN1c1ccc(Br)cc1 | -16.6% |
| S=c1[nH]nc(-c2ccccc2)o1 | -16.1% |
| O=C(O/N=C\c1ccc(N2CCCCC2)c([N+](=O)[O-])c1)c1cccc(C(F)(F)F)c1 | -8.18% |
| CCCCCCCCNC(C)C(O)c1ccc(SC(C)C)cc1 (stereo not drawn) | -17.8% |
| Cc1cc(N2CCN(C(c3ccccc3)c3ccccc3)CC2)n2ncnc2n1 | 7.07% |
| COc1cc(-c2nc3ccccn3c2/N=C/c2cccc(OC)c2O)ccc1O | -16% |
| CCn1cc(C(=O)NCCO)c(=O)c2cc(F)c(N3CCN(C)CC3)cc21 | 7.34% |
| CC1=NN(c2ccccc2)C(=O)/C1=C\c1ccc(Br)s1 | -15.8% |
| Nc1nnnn1/N=C/c1cccc(OCc2ccccc2Cl)c1 | 19.6% [at 3.5 µM] |
| CCS(=O)(=O)Nc1c(C(=O)O)[nH]c2ccccc12 | 0.584% |
| CCn1cc(/C=C(\NC(=O)c2ccccc2F)C(=O)N2CCOCC2)c2ccccc21 | 6.21% |

| Structure (SMILES) | activity change, negative = inhibition |
| --- | --- |
| Cc1cc(C)cc(Nc2nc(-c3ccc(S(=O)(=O)N4CCCC4)cc3)cs2)c1 | -3.32% [at 3.5 µM] |
| COc1ccc(/C=N/NC(=O)c2ccc(Cl)cc2)cc1COC(C)=O | -20.8% |
| CCn1c(C)nc2c(=O)oc3ccccc3c21 | 12% |
| Cc1nc2c(C)cccn2c(=O)c1NC(=O)COc1ccccc1 | -3.68% |
| O=C(COc1ccc2ccc(=O)oc2c1)NCCc1c[nH]c2ccc(F)cc12 | 13.3% |
| COc1ccc(CC(=O)OCC(=O)Nc2ccc(Br)cc2)cc1 | -9.13% |
| CC(C)C(=O)Nc1cccc(NC(=S)NC(=O)C(c2ccccc2)c2ccccc2)c1 | 2.23% |
| CC(=O)NC(Cc1c[nH]c2ccccc12)C(=O)O (stereo not drawn) | -6.1% |
| CCCOc1ccc(-c2c(C(=O)N/N=C/c3cccs3)nnn2-c2nonc2N)cc1 | 0.204% |
| COc1ccc(-c2ccc3oc(-c4ccc(OC)cc4)c(-c4ccc(OC)cc4)c3c2)cc1 | -14.4% |
| CS(=O)(=O)Nc1ccccc1C(=O)NC1CC2CCC1C2 (stereo not drawn) | -5.81% |
| O=S(=O)(c1ccccc1)c1cnn2c(C(F)(F)F)cc(-c3ccc(F)cc3)nc12 | -1.03% |
| CCN1CCN(c2ccc(NC(=O)c3cccc(OCc4ccccc4)c3)cc2)CC1 | -8.32% |
| COc1cc(C(=O)OCC(=O)Nc2ccc(SC(F)F)cc2)cc(OC)c1OC | -11.7% |
| CC(C)c1ccc(NC(=O)COc2nncc3ccccc23)cc1 | -1.1% |
| CN(C)CC(C)(C)CNC(=S)NCc1ccc2c(c1)OCO2 | -17.6% |
| CC(C)c1cc(=O)oc2c3c4c(cc12)CCCN4CCC3 | -16% |
| CCC(=O)Nc1cccc(NC(=S)NC(=O)c2cccs2)c1 | -15.7% |
| Nc1nnnn1/N=C/c1ccccc1OCc1ccc(Cl)cc1Cl | -1.75% |
